High-throughput results as filed in PubChem.
The list is not random: actives were taken first. Their share in the collection is about 5.9%.
HepG2 viability = kills HepG2 cells in TGF-b inhibitor counter-screen. HepG2 CAGA-GFP viability, ATP luminescence, 18 h. Potency, µM (doses to about 46.1 µM), most hits filed as cytotoxic. 0.76% of 410,000 active. AID 588856
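HepG2 CAGA-GFP cells (1000/well, DMEM with 1% FBS) received compound, then TGF-beta at 500 pg/mL final, and were incubated 18 hours at 37 degrees C. Viability was read by CellTiter-Glo luminescence. Media-only wells were set as complete cell-killing and DMSO as no toxicity.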
KB-V1 cytotox = kills drug-selected multidrug resistant KB-V1 cells; KB-V1 MDR cells viability, CellTiter-Glo, 72 h; Potency, µM (highest dose often 46.1 µM), hits mostly cytotoxic; 3.4% of 400,000 active; further: nearly all actives have a fitted effect of over 60% in size
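KB-V1 MDR subline cells in DMEM (phenol-red free, 10% FBS) exposed to compounds in qHTS concentration series for 72 h at 37 degrees C. Viability read by CellTiter-Glo luminescence; concentration-effect curves fitted after normalization and correction.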
TGFb SMAD3 inh = blocks TGF-b signaling; HepG2 CAGA-GFP TGF-b/SMAD3 reporter, GFP fluorescence, 18 h; TGF-beta stimulated, 500 pg/mL final; AID 588855; 1.2% of 410,000 active; Potency, µM (highest dose often 46.1 µM), most hits filed as inhibitors; further: nearly all actives have a fitted effect of over 65% in size
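Using HEPG2 CAGA-GFP reporter cells at 1000 cells/well, we pinned test compounds, stimulated with recombinant TGF-beta (500 pg/mL final) and measured total well GFP after 18 h.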
ATXN viability = cell viability loss in ATXN counter-screen. S2 cells (HEK-293 line with an ATXN2-luciferase reporter) viability, CellTiter-Fluor protease fluorescence, 24 h. Potency, µM (doses to about 56.7 µM), hits mostly cytotoxic. 0.49% of 400,000 active. AID 651635; further: nearly all actives have a fitted effect of over 40% in size
KB-3-1 cytotox = kills parental KB-3-1 adenocarcinoma cells; KB-3-1 viability, CellTiter-Glo ATP luminescence, 72 h; Potency, µM (series often up to 46.1 µM), usual class: cytotoxic; 1.4% of 400,000 active; AID 1347075; further: nearly all actives have a fitted effect of over 60% in size
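Screening of KB-3-1 cells (DMEM, 10% FBS, phenol-red free) ran from lowest to highest compound concentration; after 72 h at 37 °C viability was read luminescently and curves fitted.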
ATXN2 expr inh = reduces ATXN2 reporter expression in HEK-293 cells; 0.72% of 360,000 active; HEK-293 ATXN2-luciferase reporter, luminescence, 24 h; Potency, µM (titrated, usually from 57 µM), hits mostly inhibitors; further: nearly all actives have a fitted effect of over 55% in size
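ATXN2-luciferase reporter cells (luciferase flanked by upstream and downstream ATXN2 gene portions) were treated 24 h at 37 °C with compounds at up to 57 uM. SteadyGlo luminescence gave expression; GF-AFC fluorescence gave viability.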
A number is an active result; 0 = inactive; ? = inconclusive; - = no result given; [ ] = dose if it differs, or a comment. The call rests on the fitted dose curve; in most records, active means well fitted curve in the direction sought with a large enough effect; inconclusive means small, poorly fitted or top-dose-only effect, or another doubt; inactive means no such curve, though single readings can be large; an effect the other way counts as inactive or inconclusive.

SMILES	HepG2 viability	KB-V1 cytotox	TGFb SMAD3 inh	ATXN viability	KB-3-1 cytotox	ATXN2 expr inh
O=C(CNCc1ccccc1)Nc1ccc(F)cc1	0	?	0	?	0	0
C=CC[n+]1c(-c2ccc(OC)c(OC)c2)csc1NNC(=O)Nc1ccccc1	0	18µM	?	?	?	?
CCN1CCCC1CNC(=O)c1cnn(-c2nccc(-c3cc(OC)ccc3OC)n2)c1C (stereo not given)	-	-	-	0	-	-
CCCOc1ccc(C(=O)NNC(=S)NC(=O)c2ccco2)cc1	0	0	0	0	9.2µM	?
CC(=O)n1cc(/C=N/NC(N)=S)c2ccccc21	0	5.2µM	0	0	?	0
CC(C)(C)n1ncc2c(=O)n(Cc3ccc(SC(F)(F)F)cc3)cnc21	0	-	16µM	-	-	-
COCc1c(C(=O)NC2CCCC2)cnn1-c1nccc(-c2ccco2)n1	-	-	-	0	-	-
CCOc1ccccc1C(=O)NCC(c1cccs1)S(=O)(=O)c1ccc(F)c(C)c1 (stereo not given)	0	-	0	-	-	-
Cc1ccc(NC(=O)c2ccc3c(O)c(S(=O)(=O)c4ccc(Cl)cc4)c(=O)[nH]c3c2)cc1	0	0	0	0	0	0
C=CC[C@H](CC(=O)N[C@H](CO)Cc1ccccc1)C(=O)N[C@H](COC(=O)[C@@H](CC=C)Cc1ccc(F)cc1)Cc1c[nH]c2ccccc12	0	0	0	?	0	0
O=C(NCc1ccccc1Cl)c1ccccc1Oc1ccccc1	0	13µM	0	0	0	0
N[C@@H](C(=O)N[C@H]1C(=O)N2C(C(=O)O)=C(Cl)CC[C@H]12)c1ccccc1	-	-	-	0	-	-
COc1cc(/C=C2\NC(=S)N(C)C2=O)ccc1O	0	0	0	?	0	0
O=C(Nc1ccc2c(c1)CCC2)c1ccc(F)c(S(=O)(=O)N2CCOCC2)c1	0	3.3µM	0	0	?	0
CCc1nc2ccc(C(=O)N(C)Cc3ccccc3)cn2c1N(C)CCCc1ccccc1	0	?	?	0	0	0
NC(=O)c1ccsc1NC(=O)COc1ccccc1	0	13µM	0	0	0	0
CCCOc1ccc(C(=O)NC(=S)Nc2nc(C)c(C(=O)N(C)C)s2)cc1	0	21µM	0	0	0	0
Cc1c(C(=O)N2CCOc3ccccc3C2)sc2ncnc(NCCCN3CCOCC3)c12	-	-	-	0	-	-
CC(C)c1ccc(NC(=O)c2cc(S(=O)(=O)NCCC3=CCCCC3)ccc2F)cc1	12.6µM	?	?	?	0	?
C=CCNC(=O)/C(=C/c1ccccc1OCC)NC(=O)c1ccccc1	0	12µM	0	0	0	0
Nc1c(N(CCC2=CCCCC2)C(=O)COc2ccc(F)cc2)c(=O)[nH]c(=O)n1Cc1ccccc1	8.9µM	0	7.9µM	-	?	?
COc1ccc(-c2cc3ccc(OC)cc3cn2)cc1	0	0	0	0	?	0
Cc1ccc2cc(CCNC(=O)c3ccc(Br)o3)c(=O)[nH]c2c1	0	18µM	0	0	?	0
O=C1[C@@H]2Cc3c([nH]c4ccccc34)C(c3cccc(Br)c3)N2C(=O)CN1C1CCN(Cc2ccccc2)CC1 (stereo not given in full)	0	0	16µM	?	?	?
CCOc1ccc(NC(=O)NC(C)c2c(-n3cccc3)sc3c2CCN(CC)C3)cc1 (stereo not given)	0	-	?	-	-	-
SMILES	HepG2 viability	KB-V1 cytotox	TGFb SMAD3 inh	ATXN viability	KB-3-1 cytotox	ATXN2 expr inh
CCN1CCc2c(sc(-n3cccc3)c2C(C)NC(=O)Nc2ccc(Br)cc2)C1 (stereo not given)	14µM	-	10µM	-	-	-
COc1ccc(CNC(=O)C2CCN(S(=O)(=O)c3c(C)noc3/C=C/c3cccs3)CC2)cc1	0	-	0	-	-	-
CCOC(=O)[C@@H](N)CCC(=O)N[C@@H](CSCc1ccccc1)C(=O)N[C@@H](C(=O)OCC)c1ccccc1	-	-	-	-	-	0
CC(C)(C)NC(=O)C(c1cc2ccccc2o1)n1c(=O)c(-c2cc3ccccc3[nH]2)nc2ccccc21 (stereo not given)	-	0	-	-	0	-
CCN1CCN(C(c2ccc(SC)cc2)c2c(O)cc(C)n(Cc3ccco3)c2=O)CC1 (stereo not given)	0	0	0	-	0	-
CCCNC(=O)c1ccc(Cn2c(SCC(=O)NC(C)C)nc3ccccc3c2=O)cc1	0	?	0	0	0	0
CCOc1ccccc1NC(=O)Cn1c(=O)n(Cc2ccco2)c(=O)c2ccc(C(=O)NC3CCCC3)cc21	0	0	0	0	0	0
CC1=CC(C)(C)N2C(=O)C(=O)c3cc(OC(=O)c4ccco4)cc1c32	0	?	?	?	?	0[11.3 µM]
Nc1ccc2c(c1)C(=O)C(=O)c1ccccc1-2	4µM	4.6µM	?	6.3µM	2.9µM	4.5µM
CCOc1ccccc1OCCNC(C)Cc1ccc(OC)c(S(N)(=O)=O)c1 (stereo not given)	-	-	-	-	-	0
COc1ccccc1S(=O)(=O)Cc1ccc(C(=O)N2CCN(c3ccccc3)CC2)o1	0	?	?	0	?	0
O=C(c1ccc(CS(=O)c2cccc(Cl)c2)o1)N1CCCCCC1 (stereo not given)	0	23µM	0	0	0	0
Cc1ccc(C(=O)NC(=C(Cl)Cl)S(=O)(=O)c2ccccc2)cc1	0	16µM	?	?	0	-
O=C(Cn1cc(C(=O)C(F)(F)F)c2ccccc21)Nc1ccccc1F	11.2µM	0	0	?	0	0
COc1ccccc1N1CCN(S(=O)(=O)CCNC(=O)Cc2ccc(F)cc2)CC1	0	18.4µM	0	0	?	0
Cc1ccc(-c2nc3nc(C)cc(N4CCN(c5cccc(C)c5C)CC4)n3n2)cc1	0	0	0	0	0	0
Cc1c(CCC(=O)NCCCn2ccnc2)c(=O)oc2c(C)c3oc4c(c3cc12)CCCC4	0	0	?	0	23µM	?
CCC1CCCCN1C(=O)c1cc(-c2ccc(Cl)c(Cl)c2)on1 (stereo not given)	0	20.6µM	?	0	0	0
COc1ccc(/C=N\NC(=O)COc2ccccc2Cl)cc1Cn1nc(C)cc1C	0	0	?	?	0	0
CCN(Cc1ccncc1)Cc1ccc2c(c1)CN(C(=O)c1ccccc1-n1cccn1)CCO2	-	-	-	0	-	-
O=C(NCc1cccs1)C1CCN(C(=O)N2CCOc3ccc(Cl)cc32)CC1	0	0	?	-	0	-
CCc1cc2c(=O)c(-c3cnn(-c4ccccc4)c3)c(C)oc2cc1OCC(=O)Nc1cccc(C)c1	0	?	0	1.8µM	?	?
CCCNC(=O)c1ccccc1NC(=O)c1ccccc1N(C)S(=O)(=O)c1ccccc1	0	9.2µM	0	0	?	0
Cc1cc(NC(=O)CCNS(=O)(=O)c2cccc3nsnc23)ccc1Br	0	0	?	0	0	0
CC[C@H]1OC(=O)[C@H](C)[C@@H](O[C@H]2C[C@@](C)(OC)[C@@H](O)[C@H](C)O2)[C@H](C)[C@@H](O[C@@H]2O[C@H](C)C[C@H](N(C)C)[C@H]2O)[C@](C)(O)C[C@@H](C)/C(=N\OCOCCOC)[C@H](C)[C@@H](O)[C@]1(C)O	-	-	-	0	-	-
